Calls of active or inactive are those of the source.
Assays:
[1] = E. coli DRC41 culture turbidity changes, primary screen, E. coli filamentation inducer project, strain DRC41, OD650, 48 h (AID 1152);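 also: E. coli MC1000 strain DRC41 lacking acrAB efflux pump and sulA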; conditions: E. coli DRC41 (acrAB sulA), higher = more signal, called active from +8 up or from −8 down
[2] = small-molecule binders of probe aLefty1, primary screen, biochemical, small-molecule microarray, 635/667 nm fluorescence (AID 1153); conditions: higher = more signal;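 also: score merges spot fluorescence with signal-to-noise ratio from the scanned slide images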
[3] = PSAC antagonists in infected red cells, primary screen, cell-based, P. falciparum Indochina, OD700, 1 h (AID 1154); conditions: P. falciparum Indochina infected RBC osmotic lysis, higher = more signal, called active from +8 up or from −8 down
[4] = PSAC antagonists in infected red cells, primary screen, cell-based, P. falciparum Indochina, OD700, 2 h (AID 1155);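 also: lysis reports solute entry through the parasite surface anion channel PSAC; channel blockers reduce lysis of infected cells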; conditions: P. falciparum Indochina infected erythrocytes, osmotic lysis OD700; higher = more signal, called active from +8 up or from −8 down
[5] = osmotic lysis modulators in infected erythrocytes, primary screen, PSAC antagonist project, cell-based, P. falciparum Indochina, OD700, 3 h (AID 1156); conditions: higher = more signal, called active from +8 up or from −8 down
[6] = PSAC antagonists in infected red cells, primary screen, cell-based, P. falciparum Indochina, OD700, 18 h (AID 1157); conditions: P. falciparum Indochina infected erythrocytes, osmotic lysis OD700, 18 h; higher = more signal, called active from +8 up or from −8 down
[7] = modulators of S6 phosphorylation in cells, primary screen, cell-based, A549, cytoblot, luminescence, serum-stimulated (AID 1158); conditions: A549 phospho-S6 cytoblot, 5 h, higher = more signal;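 also: serum-stimulated A549 lung adenocarcinoma cells; signal is phosphorylated S6 detected by cytoblot immunostaining with HRP secondary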
[8] = target: NADPH oxidase 2 (Homo sapiens) (UniProt P04839); assay: NOX2-dependent H2O2 signal modulators, primary screen, NOX inhibitor project, cell-based, HEK293-NOX2, PMA-stimulated, Amplex Red fluorescence (AID 1159); conditions: 45 min, higher = more signal, called active from +8 up or from −8 down; also: test concentration not given here
Sequence of NADPH oxidase 2 (Homo sapiens) (P04839 whole entry, looked up): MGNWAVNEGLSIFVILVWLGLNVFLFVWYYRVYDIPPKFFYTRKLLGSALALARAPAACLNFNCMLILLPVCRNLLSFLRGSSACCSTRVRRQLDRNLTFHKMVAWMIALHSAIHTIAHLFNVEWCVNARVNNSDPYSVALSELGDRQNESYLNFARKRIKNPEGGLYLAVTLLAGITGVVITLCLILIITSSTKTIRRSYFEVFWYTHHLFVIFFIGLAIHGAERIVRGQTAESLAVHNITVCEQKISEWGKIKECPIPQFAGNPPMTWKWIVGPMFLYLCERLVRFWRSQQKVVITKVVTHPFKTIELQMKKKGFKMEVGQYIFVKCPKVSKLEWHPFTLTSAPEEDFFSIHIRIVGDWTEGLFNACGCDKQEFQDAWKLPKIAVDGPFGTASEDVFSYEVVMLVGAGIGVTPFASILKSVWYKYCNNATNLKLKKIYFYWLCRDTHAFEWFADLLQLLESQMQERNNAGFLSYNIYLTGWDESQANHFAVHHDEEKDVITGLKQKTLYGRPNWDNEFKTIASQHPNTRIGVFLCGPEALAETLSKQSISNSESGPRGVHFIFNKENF

[9] = target: NADPH oxidase 4 (Homo sapiens) (UniProt Q9NPH5); assay: NOX4-dependent H2O2 signal modulators, primary screen, NOX inhibitor project, cell-based, HEK293-NOX4, tetracycline-induced, Amplex Red fluorescence (AID 1160); conditions: 45 min, higher = more signal, called active from +8 up or from −8 down
Sequence of NADPH oxidase 4 (Homo sapiens) (Q9NPH5 whole entry, looked up): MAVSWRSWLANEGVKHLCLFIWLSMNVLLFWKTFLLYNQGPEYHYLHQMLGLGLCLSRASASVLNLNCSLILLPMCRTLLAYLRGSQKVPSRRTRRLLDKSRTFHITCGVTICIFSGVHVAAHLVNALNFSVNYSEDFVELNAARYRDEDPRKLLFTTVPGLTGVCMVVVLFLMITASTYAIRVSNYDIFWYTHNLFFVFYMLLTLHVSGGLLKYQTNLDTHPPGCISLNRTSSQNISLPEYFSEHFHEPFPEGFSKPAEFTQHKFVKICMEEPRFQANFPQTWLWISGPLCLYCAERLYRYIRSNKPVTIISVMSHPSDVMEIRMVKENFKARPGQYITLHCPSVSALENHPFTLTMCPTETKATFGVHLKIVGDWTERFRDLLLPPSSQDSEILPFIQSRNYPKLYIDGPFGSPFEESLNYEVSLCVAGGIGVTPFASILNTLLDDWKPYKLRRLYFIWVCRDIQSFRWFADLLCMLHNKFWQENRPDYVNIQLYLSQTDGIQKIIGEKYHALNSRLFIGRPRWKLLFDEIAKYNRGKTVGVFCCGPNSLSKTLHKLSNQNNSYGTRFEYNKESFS

[10] = target: NADPH oxidase 5 (Homo sapiens) (UniProt Q96PH1); assay: NOX5-dependent H2O2 signal modulators, primary screen, NOX inhibitor project, cell-based, HEK293-NOX5, Amplex Red fluorescence (AID 1161); conditions: HEK293-NOX5, ionomycin, 45 min, higher = more signal
Sequence of NADPH oxidase 5 (Homo sapiens) (Q96PH1 whole entry, looked up): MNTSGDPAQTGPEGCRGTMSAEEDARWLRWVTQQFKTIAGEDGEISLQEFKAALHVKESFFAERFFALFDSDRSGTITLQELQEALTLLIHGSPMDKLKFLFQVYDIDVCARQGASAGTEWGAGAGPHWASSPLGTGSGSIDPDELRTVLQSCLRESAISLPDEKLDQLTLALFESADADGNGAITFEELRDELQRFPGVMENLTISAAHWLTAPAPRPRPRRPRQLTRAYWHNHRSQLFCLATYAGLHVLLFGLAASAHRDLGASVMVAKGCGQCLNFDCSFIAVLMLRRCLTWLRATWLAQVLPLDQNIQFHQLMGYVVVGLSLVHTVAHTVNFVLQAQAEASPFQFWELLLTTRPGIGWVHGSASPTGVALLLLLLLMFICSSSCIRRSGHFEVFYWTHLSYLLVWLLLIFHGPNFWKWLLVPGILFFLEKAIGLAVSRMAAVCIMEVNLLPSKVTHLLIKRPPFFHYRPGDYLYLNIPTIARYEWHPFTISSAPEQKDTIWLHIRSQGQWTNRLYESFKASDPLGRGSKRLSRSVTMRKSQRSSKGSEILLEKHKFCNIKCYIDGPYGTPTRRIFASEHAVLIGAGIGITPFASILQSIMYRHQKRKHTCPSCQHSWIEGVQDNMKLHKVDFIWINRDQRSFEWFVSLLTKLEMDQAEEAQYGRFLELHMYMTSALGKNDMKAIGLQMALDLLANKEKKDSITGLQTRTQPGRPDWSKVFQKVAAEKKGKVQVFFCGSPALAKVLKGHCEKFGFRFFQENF

[11] = A549 cell viability effects, profiling panel, calcein-AM fluorescence, 48 h, basal (AID 1162); conditions: higher = more signal; also: test concentration not given here
[12] = adipocyte viability effects, profiling panel, cell-based, 3T3-L1 adipocytes, calcein-AM fluorescence, 48 h, basal (AID 1163); conditions: 3T3-L1 adipocytes viability, higher = more signal; also: test concentration not given here
[13] = HepG2 cell viability effects, profiling panel, calcein-AM fluorescence, 48 h, basal (AID 1164); conditions: higher = more signal; also: test concentration not given here
[14] = MM1S cell viability effects, profiling panel, calcein-AM fluorescence, 48 h, basal (AID 1165); conditions: higher = more signal;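 also: viability of MM1S multiple myeloma cells under basal unstimulated conditions; test concentration not given here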
[15] = basal RPMI8226 viability, no added stimulus, profiling panel, cell-based, calcein-AM fluorescence, 48 h, PK04 Diversity Set (AID 1166); conditions: RPMI8226 myeloma viability, higher = more signal;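 also: cells grown under basal conditions without added stimulus; test concentration not given here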
[16] = basal HepG2 mitochondrial membrane potential changes, profiling panel, cell-based, JC-1 fluorescence, 24 h, 100 nL compound (AID 1167); conditions: higher = more signal; also: test concentration not given here
[17] = basal 3T3-L1 adipocyte mitochondrial potential changes, profiling panel, cell-based, JC-1 fluorescence, 3T3-L1 adipocytes, 24 h, 100 nL compound (AID 1168); conditions: JC-1 mitochondrial fluorescence, higher = more signal, called active from +8 up or from −8 down; also: test concentration not given here
[18] = basal RPMI8226 mitochondrial membrane potential changes, profiling panel, cell-based, JC-1 fluorescence, 24 h, 100 nL compound (AID 1169); conditions: RPMI8226 myeloma, JC-1 mitochondrial potential fluorescence, higher = more signal; also: test concentration not given here
[19] = basal MM1S mitochondrial membrane potential changes, profiling panel, cell-based, JC-1 fluorescence, 24 h, 100 nL compound (AID 1170); conditions: higher = more signal; also: test concentration not given here
[20] = A549 lung cancer cell viability effects, profiling panel, resazurin fluorescence, 24 h, PK04 Diversity Set (AID 1171); conditions: higher = more signal, called active from +8 up or from −8 down; also: test concentration not given here

| SMILES | z-score [1] | composite z-score [2] | z-score [3] | z-score [4] | z-score [5] | z-score [6] | z-score [7] | z-score [8] | z-score [9] | z-score [10] | z-score [11] | z-score [12] | z-score [13] | z-score [14] | z-score [15] | z-score [16] | z-score [17] | z-score [18] | z-score [19] | z-score [20] |
| --- | --- | --- | --- | --- | --- | --- | --- | --- | --- | --- | --- | --- | --- | --- | --- | --- | --- | --- | --- | --- |
| COCCOC(=O)N1C(=O)[C@@]2(c3cc(C#Cc4ccc(OC)cc4)ccc31)[C@H](C(N)=O)[C@H]1C(=O)O[C@H](c3ccccc3)[C@H](c3ccccc3)N1[C@@H]2c1ccccc1OCCO | -0.289 (inactive) | 0.358 | 4.42 (inactive) | 2.55 (inactive) | -0.499 (inactive) | 1.59 (inactive) | -0.413 | 2.38 (inactive) | 1.1 (inactive) | 1.44 | -1.25 | 1.18 | -1.76 | -2.32 | -3.94 | -1.79 | 2.99 (inactive) | -0.994 | -1.38 | -1.85 (inactive) |
| COc1cc2c(cc1OC)CN(C(=O)[C@@H]1[C@H]3C(=O)O[C@H](c4ccccc4)[C@H](c4ccccc4)N3[C@H](c3ccc(O)cc3)[C@@]13C(=O)Nc1ccc(C#CC4(O)CCCCCC4)cc13)CC2 | 0.384 (inactive) | -0.771 | 0.794 (inactive) | 0.657 (inactive) | 0.87 (inactive) | 0.442 (inactive) | 0.137 | 1.65 (inactive) | 0.744 (inactive) | 0.479 | 0.192 | 0.284 | 1.37 | 0.132 | -0.0905 | -0.769 | -0.771 (inactive) | -0.767 | -0.401 | 1.05 (inactive) |
| CCCCN1CC=CC23O[C@@H]4C=CCOC(=O)[C@@H]4[C@H]2C(=O)N(CCCCCO)[C@@H]3C1=O (stereo not given in full) | 0.504 (inactive) | 0.749 | 1.25 (inactive) | 0.882 (inactive) | 1.22 (inactive) | 0.529 (inactive) | 0.0401 | 0.872 (inactive) | 0.381 (inactive) | 1.37 | -0.503 | -0.122 | -0.781 | 0.276 | 0.778 | -0.235 | 0.17 (inactive) | -0.0189 | -0.0548 | -0.508 (inactive) |
| COCCOC(=O)N1C(=O)[C@@]2(c3cc(C#CCCO)ccc31)[C@H](c1ccc(OCCO)cc1)N1[C@H](c3ccccc3)[C@H](c3ccccc3)OC(=O)[C@H]1[C@@H]2C(=O)N1CCN(c2ncccn2)CC1 | -0.304 (inactive) | 0.372 | 5.15 (inactive) | 1.58 (inactive) | -0.325 (inactive) | 0.411 (inactive) | -0.113 | 1.89 (inactive) | 0.925 (inactive) | 1.32 | 0.559 | 0.344 | 0.479 | -1.32 | -0.713 | 0.503 | -0.138 (inactive) | -0.41 | -1.19 | 0.253 (inactive) |
| [N-]=[N+]=NCc1ccccc1[C@@H]1OC(c2ccc(OCCCO)cc2)=N[C@]1(CCS(=O)(=O)c1ccccc1)C(=O)NCc1ccccc1 | -0.665 (inactive) | 1.43 | 16.4 (active) | 2.27 (inactive) | 1.75 (inactive) | 0.814 (inactive) | -0.0212 | -1.04 (inactive) | 0.0609 (inactive) | -0.898 | -0.137 | 1.09 | 0.0616 | -0.158 | -1.04 | -0.0428 | 0.0135 (inactive) | -0.143 | -0.979 | 0.201 (inactive) |
| O=C1O[C@H](c2ccccc2)[C@H](c2ccccc2)N2[C@H]1[C@@H](C(=O)N1CCN(c3ncccn3)CC1)[C@]1(C(=O)Nc3ccc(C#CC4=CCCCC4)cc31)[C@H]2c1ccc(O)cc1 | 0.635 (inactive) | 0.396 | 0.706 (inactive) | 0.574 (inactive) | -0.313 (inactive) | 1.01 (inactive) | 0.538 | 0.852 (inactive) | 0.537 (inactive) | 0.837 | 0.645 | 0.301 | 0.469 | -0.36 | -1.91 | -1.49 | 1.44 (inactive) | -0.745 | -0.75 | -0.526 (inactive) |
| COCC(=C=CC[C@H](O)c1ccccc1OCCO)C[C@H](O)c1cc(Cl)cc(Cl)c1O | -0.381 (inactive) | 0.233 | 7.9 (inactive) | 8.65 (active) | -9.18 (active) | 3.52 (inactive) | -0.539 | -5.19 (inactive) | -2.45 (inactive) | -3.1 | -2.79 | -4.68 | -2.64 | -2.93 | -3.02 | -0.775 | 1.66 (inactive) | -0.57 | -1.88 | -3.06 (inactive) |
| COCCOC(=O)N1C(=O)[C@@]2(c3cc(C#CCNC(N)=O)ccc31)[C@H](C(=O)NC[C@H](O)c1ccccc1)[C@H]1C(=O)O[C@H](c3ccccc3)[C@H](c3ccccc3)N1[C@@H]2c1ccccc1OCCO | -0.119 (inactive) | 1.28 | 2.05 (inactive) | 0.35 (inactive) | 0.927 (inactive) | 0.317 (inactive) | 0.239 | 1.91 (inactive) | 1.63 (inactive) | -0.63 | 1.22 | 0.504 | 0.829 | 0.837 | 0.676 | -0.523 | 0.749 (inactive) | -0.548 | -1.04 | -0.0062 (inactive) |
| O=C1OCCC/C=C\[C@H]2OC34C=CCN(CCN5CCOCC5)C(=O)[C@H]3N(CCCO)C(=O)[C@@H]4C12 (stereo not given in full) | -0.478 (inactive) | -0.284 | 2.38 (inactive) | 0.351 (inactive) | -0.893 (inactive) | -0.352 (inactive) | -0.181 | 1.18 (inactive) | 0.481 (inactive) | 2.27 | -0.235 | 1.01 | -0.631 | 1.19 | -0.87 | -1.01 | -0.734 (inactive) | 0.806 | 0.486 | 0.116 (inactive) |

Source: PubChem BioAssay
